# “And” between values parts separate entries of the source, which are not always exact repeats. Equal values may be shown once. Results filed as inconclusive are left out. The source made the active and inactive calls. Calls follow the shape of the dose curve; as a rule, active = well fitted activation curve with a large enough effect; inconclusive = small, poorly fitted or top-dose-only effect; inactive = no such curve, though single readings can be large or run the other way.
# Assay: qHTS for small molecules that induce genotoxicity in ELG1 expressing cells: Confirmatory Assay for Cherry-picked Compounds; also: nearly all actives have a fitted effect of over 35% in size
# Settings: ELG1-luciferase reporter cells, luminescence, 16 h; series mostly up to 46.1 µM
# Source text: Cancer cells divide rapidly compared to normal cells in the body. During cell division, cancer cells need to duplicate their genome by DNA replication. The failure of genome duplication leads to cancer cells' death. Therefore, inhibitors of DNA replication could specifically kill cancer cells. Based on this concept, many chemotherapeutic agents were developed and have been used to treat cancer patients. However, there are a limited number of agents available in the clinical setting, and some of those that do exist have low efficacy and severe side effects. Therefore, if we can find the compounds that effectively block DNA replication either by directly damaging DNA or by inhibiting other cellular mechanisms, the options for cancer treatment will be broadened. We developed a quantitative high-throughput ELG1-luciferase reporter gene assay. Since the level of human ELG1 protein is enhanced in response to genetic stresses, increases in luciferase activity can be used to identify compounds that cause genetic stress. The data herein is the result of the confirmation assay against the cherry picked compounds selected from the primary qHTS (AID 504466). Activation is the desired outcome for this assay. NIH Chemical Genomics Center [NCGC] NIH Molecular Libraries Probe Centers Network [MLPCN] MLPCN Grant: MH092164 Assay Provider: Kyungjae Myung, National Human Genome Research Institute, NIH
# For genotoxicity screening, 2,000 cells/ well (5 uL volume) were dispensed into white, solid-bottom 1536-well plates using a solenoid-based dispenser. Following transfer of 23 nL compound or DMSO vehicle by a pin tool, the plates were incubated 16 hr at 37 C, 5% CO2. Five microliter of ONE-Glo reagent (Promega) was then added to each plate. The assay plates were incubated for 30 min at room temperature followed by quantification of the luciferase activity using the PerkinElmer ViewLux CCD-based plate reader.
# Potency is read from the fitted curve at half-maximal effect.
row,SMILES,Potency
1,O=c1cc(-c2ccccc2)oc2ccc(Br)cc12,11.2 µM (active)
2,O=C(c1cc2ccccc2[nH]1)c1cc2cc(O)ccc2[nH]1,7.05 µM (active)
3,CN(C)c1ccccc1-c1csc(N2CCC(C(N)=O)CC2)n1,1.99 µM (active)
4,Fc1ccc2cc(CCO[C@H]3CCCCO3)ncc2c1,3.97 µM (active)
5,O=C(CSc1nnc(-c2cccnc2)o1)Nc1ccccn1,9.12 µM (active) and 8.89 µM (active)
6,COc1ccc(C2CC(c3ccncc3)=NN2c2ccc(S(N)(=O)=O)cc2)cc1 (stereo not given),17.7 µM (active)
7,COc1cccc([C@@H]2Oc3ccc(OC)cc3C(=O)[C@H]2OC(=O)NS(=O)(=O)c2ccc(C)cc2)c1,15.8 µM (active)
8,CC1CCCCC1NC(=O)CN1C(=O)NC(C)(c2ccc(OC(F)F)cc2)C1=O (stereo not given),inactive
9,Cc1ccc(C)c(N2CCN(C(=O)CCc3nc(-c4cccc(Cl)c4)no3)CC2)c1,12.5 µM (active)
10,COc1ccc(/C=C/c2cnc3ccccc3n2)cc1OC,0.112 µM (active)
11,COc1ccc(-c2coc3cc(O)cc(O)c3c2=O)cc1,9.96 µM (active)
12,Cc1ccccc1NC(=O)CSc1nc2ccccc2o1,inactive
13,Cc1cc(C(=O)COC(=O)c2cccnc2Cl)c(C)n1C,0.706 µM (active)
14,Cc1ccc2c(c1)sc1nc(=O)n(-c3ccc(Cl)c(Cl)c3)c(=O)n12,inactive
15,COc1cccc(NC(=O)CSc2nnc(-c3ccc(C)cc3)o2)c1,14.1 µM (active)
16,COc1ccc(-c2nnc(SC(C)C(=O)Nc3cccc(Cl)c3)o2)cc1 (stereo not given),12.5 µM (active)
17,C=C1C(c2ccc(C)cc2)=CCc2cc(C)cc(C)c21,5 µM (active)
18,CS(=O)c1ccc(/C=C2\C=Cc3ccccc32)cc1 (stereo not given),1.26 µM (active)
19,Fc1ccccc1-c1nc(-c2ccc(-c3nn[nH]n3)cc2)no1,7.91 µM (active)
20,Oc1ccc(CCc2ccccc2F)c2cccnc12,14.1 µM (active)

row,SMILES,Potency
1,COc1ccc(C2CC(c3c(O)cc(C)oc3=O)=NCCS2)c(OC)c1 (stereo not given),11.2 µM (active)
2,Cc1ccc2c(c1)sc1nc(=O)n(-c3ccccc3)c(=O)n12,3.54 µM (active)
3,COc1ccc(OCC(=O)Nc2ccc(-c3nc4cc(C)c(C)cc4o3)cc2)cc1,813 nM (active) and 1.12 µM (active)
4,CCc1ccc(OCC(=O)Nc2ccc(-c3nc4ccccc4o3)c(O)c2)cc1,14.1 µM (active)
5,Cc1ccc(-c2nnc(SCC(=O)Nc3ccccc3F)o2)cc1,115 nM (active) and 88.9 nM (active)
6,Cn1c2ccccc2c(=O)c2cc(NCCCN3CCOCC3)ccc21,17.7 µM (active)
7,COc1ccc(S(=O)(=O)N2CCCCC2)cc1NC(=O)c1[nH]c(C)c(C(C)=O)c1C,15.8 µM (active)
8,COCCn1c(C)cc(C(=O)COC(=O)c2cccnc2SC)c1C,2.23 µM (active)
9,O=c1c2ccccc2oc2ccc(-c3ccc4cc[nH]c4c3)cc12,1.26 µM (active)
10,CCN(CC)S(=O)(=O)c1ccc(N2CCOCC2)c(NC(=O)c2[nH]c(C)c(C(C)=O)c2C)c1,12.5 µM (active)
11,O=c1[nH]c(=O)n([C@@H]2O[C@H](CO)[C@@H](O)[C@H]2O)cc1F,3.97 µM (active)
12,CCCCCCC[C@@H](C/C=C/CCC(=O)N(C)C/C(=C/Cl)C/C(=C\C(=O)N1CC(OC)=CC1=O)OC)OC,1.99 µM (active)
13,Cc1c(OCc2ccc([N+](=O)[O-])cc2)ccc2c3c(c(=O)oc12)CCC3,2.81 µM (active)
14,O=C(NOCc1ccccc1)c1ccccc1,8.88 µM (active)
15,O=C(CSc1nnc(-c2ccc(O)cc2)o1)Nc1ccccc1,5 µM (active)
16,N#Cc1cc2cc3c(cc2nc1SCC(=O)N1CCOCC1)OCO3,4.45 µM (active)
17,COc1ccc(-c2cc3cc4c(cc3cn2)OCO4)cc1,1.77 µM (active)
18,CCCC(=O)Oc1ccc2[nH]c(C(=O)c3cc4ccccc4[nH]3)cc2c1,6.28 µM (active)
19,O=C(CSc1nnc(-c2csc3c2CCCC3)o1)Nc1ccccc1,575 nM (active) and 561 nM (active)
20,N#Cc1ccsc1NC(=O)CSc1nncs1,12.5 µM (active)

# Source: PubChem BioAssay AID720565 (National Center for Advancing Translational Sciences (NCATS), 2013)
